The source of these data is PubChem BioAssay AID2098 (Broad Institute, 2009).

SMILES strings stand for the structures. Hit rate of the full screen: of about 300,000 compounds, about 2,300 (0.77%) were called active. The sample holds actives, similar compounds and a random draw of the others, so the mix is not that of the screen.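 The calls were made as follows: active = more than half of replicate wells show activity change below -50%, luminescence cut by over half; inconclusive = some wells, but at most half, below -50%; inactive = no replicate well below -50%.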

The nature of the assay: blocking HSF1-driven luciferase expression – cell-based, NIH3T3, luminescence, primary screen (AID 2098).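 Also: luciferase reports HSF-1 transcriptional activity via heat shock element; 0% = median of DMSO wells and -100% = zero luminescence signal.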 The following applies: NIH3T3-HGL HSE-luciferase, MG132-induced, luminescence 8 h; hits give low values; screened at 7.5 µM (by protocol).
In the case of `Cc1cc(C)c2oc(C(=O)Nc3ccc(S(=O)(=O)Nc4nccc(C)n4)cc3)cc(=O)c2c1`, the activity change, negative = inhibition was -70.7% (active). In the case of `Cc1cccc(C2=N/C(=C/c3cccs3)C(=O)O2)c1` it was -10.1% (inactive); in that of `COC(=O)c1c(-c2ccsc2)oc2ccc(-c3cc(OC)c(OC)c(OC)c3)cc12`, 0.511% (inactive); in that of `C=CCn1c(C)cc(C2=NNC(=NCC)SC2)c1C`, -77.6% (active). In the case of `COc1cccc(CNc2nc(C(F)(F)F)nc3ccccc23)c1` it was 0.989% (inactive); in that of `COc1ccc(C(=O)Nc2cccc(NC(=O)c3ccc(OC)cc3OC)n2)c(OC)c1`, -27.9% (inactive); in that of `CC(=O)c1sc(N)nc1C`, 1.87% (inactive). The figure for `O=C(CCN1C(=O)C2CCCCC2C1=O)Nc1ccc(OC(F)F)cc1` (stereo not given) is 5.73% (inactive). Consider `CCC(=O)N1c2ccccc2NC2=C(C(=O)CCC2)C1c1ccco1` (stereo not given), for which the activity change, negative = inhibition was -0.999% (inactive).

As for `COc1cc(C(=O)NN(CCC#N)C2=NS(=O)(=O)c3ccccc32)cc(OC)c1OC`, the activity change, negative = inhibition was -1.4% (inactive). For the compound `CC(=NCc1ccco1)c1c(C(F)(F)F)[nH]n(-c2nc3ccccc3s2)c1=O`, the activity change, negative = inhibition is -32.4% (inactive). Turning to `c1ccc(-c2c[nH]c(-c3ccccc3)c2)cc1`, the activity change, negative = inhibition was -83.8% (inactive). In the case of `O=C(NCCCn1ccnc1)C(=O)NCC1OCCN1S(=O)(=O)c1cc(F)ccc1F` (stereo not given) it was -87.4% (active); in that of `Cc1nn(-c2ccccc2)c(-n2cccc2)c1C(=O)O`, -12.1% (inactive). The figure for `Cc1cccc(CS(=O)(=O)c2ncc(Cl)c(C(=O)Nc3ccc(F)cc3)n2)c1` is 13.2% (inactive); for `Cc1ccsc1C(=O)OCC(=O)c1cc(C)n(CC2CCCO2)c1C` (stereo not given) it is -88.5% (active); for `COc1ccc(S(=O)(=O)N2CCCCCC2)cc1C(=O)N(C)Cc1cccc(OC)c1OC` it is -1.36% (inactive). With `O=C(COC(=O)c1cccs1)Nc1ccccc1Cl`, the activity change, negative = inhibition was 4.76% (inactive). In the case of `Cc1cc2ccccc2n1CCC(=O)O` it was -0.843% (inactive). Regarding `CCOC(=O)c1c(C)[nH]c(C(=O)OCC(=O)c2ccc(OC)cc2OC)c1C`, the activity change, negative = inhibition is 1.38% (inactive). The figure for `O=C(Nc1ccccc1)Nc1ccc(C(F)(F)F)cn1` is -1.47% (inactive).

Consider `COc1cccc(CNC(=O)C(=O)NCCC2CCCCN2S(=O)(=O)c2ccc(C)cc2)c1` (stereo not given), for which the activity change, negative = inhibition was -3.75% (inactive). As to `O=C(Nc1ccc(F)c(Cl)c1)C1CCN(S(=O)(=O)c2cccnc2)CC1`, the activity change, negative = inhibition is -56.8% (active). Turning to `Nc1ccc(C(=O)N2CCN(S(=O)(=O)c3ccc(Cl)cc3)CC2)cc1[N+](=O)[O-]`, the activity change, negative = inhibition was 3.46% (inactive). Turning to `Cc1nn(C)c(C)c1NS(=O)(=O)c1ccc(OC(F)(F)F)cc1`, the activity change, negative = inhibition is -8.93% (inactive). In the case of `CCC1Nc2ncnc(N3CCN(c4ccccc4)CC3)c2N(Cc2ccc(Cl)cc2)C1=O` (stereo not given) it was 11.2% (inactive).

Turning to `COc1ccc(C(=O)N(Cc2ccccc2)c2ccc(C)cc2)cc1S(=O)(=O)N1CCOCC1`, the activity change, negative = inhibition is 4.46% (inactive). The figure for `Cc1ccc(C(=O)N/N=C/c2cccc3ccccc23)cn1` is 2.62% (inactive); for `O=C(COc1ccccc1F)Nc1nc(-c2ccccn2)cs1` it is -13.1% (inactive). In the case of `COc1ccc(OC)c(S(=O)(=O)N2CCCC(C(=O)N3CCC(C(N)=O)CC3)C2)c1` (stereo not given) it was -0.699% (inactive). The figure for `O=C1CN(C(=O)COc2c(Cl)cccc2Cl)c2ccccc2N1` is -74.4% (active); for `Nc1cccnc1Sc1ccccc1` it is -0.323% (inactive). Take `COc1ccccc1C(=O)NC(=O)COC(=O)c1ccco1`: the activity change, negative = inhibition was -2.8% (inactive). In the case of `COc1cccc(N2CC(NS(=O)(=O)c3ccc(Cl)cc3)CC2=O)c1` (stereo not given) it was 8.69% (inactive); in that of `CC1COc2ccccc2N1S(=O)(=O)c1ccccc1` (stereo not given), -6.19% (inactive). In the case of `CC[C@H]1CN2CCc3cc(OC)c(OC)cc3[C@@H]2C[C@@H]1C[C@H]1NCCc2cc(OC)c(OC)cc21` it was -74.7% (active); in that of `COc1cc(OC)c(C(=O)OCC(=O)N2CC(=O)Nc3ccccc32)cc1OC`, 11.6% (inactive). As for `O=C(NC1CC1)C1=C[C@H](c2coc3ccccc3c2=O)C[C@H](OCCCCO)O1`, the activity change, negative = inhibition is -5.11% (inactive). The figure for `CCOC(=O)/C(=C\c1ccc([N+](=O)[O-])cc1)C(=O)c1cc(C(C)=O)c(Nc2ccccc2)s1` is -93.6% (active); for `COc1ccccc1C(=O)NC(CCSC)C(=O)N1CCN(C/C=C/c2ccccc2)CC1` (stereo not given) it is 6.22% (inactive). The figure for `Cc1ccc(CSCC(=O)N(C)CC(=O)Nc2cccc(F)c2)cc1` is -0.103% (inactive); for `COc1ccc(C2=NOC(Cn3nc(C(=O)NCc4ccc5c(c4)OCO5)cc3-c3ccccc3)C2)cc1` (stereo not given) it is 2.18% (inactive). As to `O=C(CSc1nn(-c2ccc(F)cc2)c(=S)s1)NC1CCS(=O)(=O)C1` (stereo not given), the activity change, negative = inhibition is 2.24% (inactive).

Turning to `CCOC(=O)c1c(C)[nH]c(C)c1S(=O)(=O)N(C)CC(=O)Nc1ccccc1C`, the activity change, negative = inhibition is 4.41% (inactive). In the case of `S=C(NCCc1ccccc1)NCC1CCCO1` (stereo not given) it was 14% (inactive); in that of `COc1ccccc1C(=O)NNC(=O)CCN1C(=O)/C(=C\c2ccccc2)SC1=S`, 3.5% (inactive); in that of `CCN(Cc1cc2cc(C)ccc2[nH]c1=O)S(=O)(=O)c1ccccc1`, -3.14% (inactive). In the case of `COc1ccc(C(=O)NC(=S)N2CCNC(=O)C2CC(=O)OC(C)C)cc1` (stereo not given) it was -54.5% (active); in that of `CCOc1ccc(S(=O)(=O)Nc2cccc(C(=O)NCC3(N4CCCCC4)CCCCC3)c2)cc1`, -3.29% (inactive); in that of `COc1ccccc1C(=O)NC(CCSC)C(=O)NNC(=O)c1ccccc1C` (stereo not given), -4.57% (inactive). The figure for `Cc1nn(C)c(Cl)c1CN1CCC(n2nccc2NC(=O)C2CCCC2)CC1` is -53.5% (active); for `Cn1c(-c2sc3cc(C(F)(F)F)cnc3c2-c2ccccc2)n[nH]c1=S` it is -4.57% (inactive). Consider `COc1ccc(Nc2cc(Cl)ccc2C(=O)O)cn1`, for which the activity change, negative = inhibition is 0.861% (inactive). In the case of `COc1cc(SC)ccc1C(=O)Nc1nc(C)cs1` it was -63.8% (active).

Consider `O=C(CSc1ncccn1)NCCc1ccccc1`, for which the activity change, negative = inhibition was -68.6% (active). In the case of `COc1ccc(C(=O)O/N=C(\N)c2ccccn2)cc1[N+](=O)[O-]`, the activity change, negative = inhibition was 12.7% (inactive). The figure for `Cc1ccc(NC(=O)/C(=C/c2ccc([N+](=O)[O-])cc2)NC(=O)c2ccccc2)cc1` is -1.77% (inactive); for `Cc1ccc(N2CC(C(=O)N3CCC4(CC3)CC(=O)c3ccccc3O4)CC2=O)cc1C` (stereo not given) it is -2.92% (inactive).

Consider `COc1ccc([C@@H]2[C@@H]3C(=O)N(C(C)(C)C)C(=O)[C@@H]3[C@]3(Cc4ccccc4)C(=O)N(c4cccc(Br)c4)C(=O)N23)cc1`, for which the activity change, negative = inhibition was -4.65% (inactive). In the case of `CCN(CCCNC(=O)CCn1c(=O)[nH]c2ccsc2c1=O)c1ccccc1` it was -61.9% (active); in that of `Cc1cc2oc3ccc(NCCC4CCCN4C)cc3c(=O)c2cc1C` (stereo not given), 6.14% (inactive). The figure for `Cc1ccn2c(=O)nc(SCC(=O)NCc3ccc(F)cc3)nc2c1` is 4.59% (inactive). In the case of `O=C(NCc1cccs1)C1CCN(S(=O)(=O)c2ccc(Cl)cc2)CC1` it was 4.22% (inactive); in that of `Cc1ccccc1N1CC(C(=O)Nc2ccc(S(=O)(=O)N3CCCC3)cc2)CC1=O` (stereo not given), -1.85% (inactive); in that of `CC(C)C(=O)N1c2ccccc2NC2=C(C(=O)CCC2)C1c1ccc(N(C)C)cc1` (stereo not given), -60.9% (active). As to `CCCNC(=O)c1ccc(N2CCC3(CC2)CC(c2cccc(Br)c2)=NO3)c(NC(=O)c2ccco2)c1`, the activity change, negative = inhibition was -5.02% (inactive). In the case of `CCOC(=O)c1c(C)oc2cc(Sc3ccccc3)c(O)c(O)c12` it was 13.1% (inactive); in that of `O=C(NC1CCCCC1)c1ccc(CNc2c(N3CCOCC3)c(=O)c2=O)cc1`, -0.199% (inactive).

For `CCCCn1c(N)c(N(CCC(C)C)C(=O)CC2OC(=O)c3ccccc32)c(=O)[nH]c1=O` (stereo not given), the activity change, negative = inhibition is 3.21% (inactive). The figure for `Cc1cccc(C(=O)Nc2nnc(S(=O)(=O)N3CCCCCC3)s2)c1` is -1.91% (inactive); for `CCC1(c2ccccc2)NC(=O)N(CC(=O)c2ccc3c(c2)OCO3)C1=O` (stereo not given) it is 1.78% (inactive). In the case of `CCn1cc(CN2CCC(C(=O)Nc3cccc(-c4cccc(Cl)c4)c3)CC2)c(C)n1` it was -68.5% (active); in that of `CC(C)(C)C(=O)COC(=O)c1cc(S(=O)(=O)N2CCCCC2)ccc1N1CCOCC1`, 0.13% (inactive); in that of `c1ccc(C[C@H]2CNCCN2CCC23CC4CC(CC(C4)C2)C3)cc1`, 0.124% (inactive).

Consider `COc1ccc(C2/C=C\CN(S(=O)(=O)c3cccs3)CC(=O)N2Cc2ccc(F)cc2)cc1` (stereo not given), for which the activity change, negative = inhibition was 3.97% (inactive). The figure for `Cc1cccc(C(=O)Nc2ccccc2N2CCN(c3ccc(F)cc3)CC2)c1` is -1.05% (inactive); for `O=C(O)c1cc(Cl)c(Cl)cc1C(=O)Nc1cccc2ncccc12` it is 15.1% (inactive); for `O=C(Nc1cccnc1)c1cccc(S(=O)(=O)N2CCCC2)c1` it is -0.574% (inactive). In the case of `Cc1cccc(-n2ncc(Cl)c(Cl)c2=O)c1` it was -95.3% (active). In the case of `COc1ccccc1CNC(=O)CSc1nc(=O)n(Cc2ccncc2)c2c1CCC2` it was -0.526% (inactive).

In the case of `Cc1cc(F)ccc1S(=O)(=O)N1CCCOC1CNC(=O)C(=O)NCCC1=CCCCC1` (stereo not given), the activity change, negative = inhibition is -4.13% (inactive). The figure for `O=C(NCCS(=O)(=O)NCc1ccc(F)cc1)c1ccccc1` is 0.252% (inactive).

`COc1ccccc1OCCCC(=O)Nc1ccc2c(c1)OCCO2`: the activity change, negative = inhibition is 1.02% (inactive). Turning to `COCCCNC(=S)N1CCCC(c2nc3cc(C)c(C)cc3[nH]2)C1` (stereo not given), the activity change, negative = inhibition was 5.14% (inactive).

In the case of `O=C(c1ccc(Cl)cc1)c1ccc(OCC(O)CN2CCCCC2)cc1` (stereo not given), the activity change, negative = inhibition was -7.88% (inactive). In the case of `COc1ccc(NC(=O)Cn2c(=O)n(Cc3ccco3)c(=O)c3ccccc32)cc1` it was -89% (active); in that of `C=CCN1C=C2C(=O)C(C)(OC(=O)CCc3ccccc3)C(=O)C=C2C=C1c1ccc(C#N)cc1` (stereo not given), -1.82% (inactive). For the compound `CC1CCN(CC(O)COc2ccc(C(=O)c3ccccc3)cc2)CC1` (stereo not given), the activity change, negative = inhibition is -15% (inactive). Consider `CCOc1ccc(C(=O)Nc2ccncc2)cc1`, for which the activity change, negative = inhibition was 4.46% (inactive).

As for `Cc1ccc(S(=O)(=O)N(NC2=NS(=O)(=O)c3ccccc32)C(=O)c2ccccc2)cc1`, the activity change, negative = inhibition is -2.65% (inactive).
